# Experimental data: PubChem BioAssay (EPA / NIEHS)
# Inconclusive results are not listed. Activity calls are given as the source filed them. How the source made its calls, unless noted: active means hit-call score of the fitted dose curve at least 0.9, where 1 is the maximum; inconclusive means response in the unintended direction; inactive means score below 0.9.
# Tests used:
# [1] = biological target: human Norepinephrine Transporter (NET), SLC6A2 (gene 6530) (UniProt P23975); assay: NVS_TR_hNET: NovaScreen (NVS) Transporter Assay for human Norepinephrine Transporter (NET) (AID 2283377);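 further: cell-free membrane protein extracted from CHO cells expressing human NET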;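 on AC50: displacement of radioligand from human NET seen as loss of scintillation signal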
# Chain of human Norepinephrine Transporter (NET), SLC6A2 (gene 6530) (P23975 whole entry, looked up): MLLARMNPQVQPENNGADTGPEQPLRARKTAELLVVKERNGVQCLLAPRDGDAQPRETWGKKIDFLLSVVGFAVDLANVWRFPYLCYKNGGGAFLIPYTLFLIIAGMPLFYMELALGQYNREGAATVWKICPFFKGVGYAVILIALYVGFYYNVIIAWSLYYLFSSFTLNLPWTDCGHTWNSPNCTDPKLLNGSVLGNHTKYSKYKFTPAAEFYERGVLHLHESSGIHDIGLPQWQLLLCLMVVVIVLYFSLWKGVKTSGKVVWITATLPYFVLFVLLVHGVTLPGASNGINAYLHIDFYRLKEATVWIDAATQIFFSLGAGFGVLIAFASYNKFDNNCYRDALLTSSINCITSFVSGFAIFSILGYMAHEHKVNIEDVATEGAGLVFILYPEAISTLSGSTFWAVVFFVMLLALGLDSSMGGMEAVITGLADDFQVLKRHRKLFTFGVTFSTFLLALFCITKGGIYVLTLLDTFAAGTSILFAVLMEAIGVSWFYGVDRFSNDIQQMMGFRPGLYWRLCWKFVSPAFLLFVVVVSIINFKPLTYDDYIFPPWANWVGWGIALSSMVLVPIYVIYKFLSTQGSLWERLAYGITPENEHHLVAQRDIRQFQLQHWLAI
# Outline: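 In this cell-free binding screen, chemicals at 25 uM (duplicate) compete with a radioligand for CHO-derived human NET over 1 hour, with filter-based radiodetection.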
# [2] = biological target: human Thyroid Receptor Alpha (TRa), THRA (gene 7067) (UniProt P10827); assay: NVS_NR_hTRa_Antagonist: NovaScreen (NVS) Nuclear Receptor Binding Assay for human Thyroid Receptor Alpha Antagonism (TRa) (AID 2283362)
# Chain of human Thyroid Receptor Alpha (TRa), THRA (gene 7067) (P10827 whole entry, looked up): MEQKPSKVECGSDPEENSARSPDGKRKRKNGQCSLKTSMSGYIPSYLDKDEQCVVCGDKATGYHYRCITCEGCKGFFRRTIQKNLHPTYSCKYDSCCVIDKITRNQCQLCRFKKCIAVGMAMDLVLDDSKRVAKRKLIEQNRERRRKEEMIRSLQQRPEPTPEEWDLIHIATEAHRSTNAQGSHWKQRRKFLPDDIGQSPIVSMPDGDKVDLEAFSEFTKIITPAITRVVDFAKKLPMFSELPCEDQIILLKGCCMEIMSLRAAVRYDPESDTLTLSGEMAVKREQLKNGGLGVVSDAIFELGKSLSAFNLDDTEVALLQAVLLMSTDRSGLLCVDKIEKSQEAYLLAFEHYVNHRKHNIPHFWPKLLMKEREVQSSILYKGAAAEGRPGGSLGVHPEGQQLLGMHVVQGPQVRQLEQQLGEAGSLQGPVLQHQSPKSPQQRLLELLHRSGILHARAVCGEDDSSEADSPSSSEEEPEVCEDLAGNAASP
# Outline: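 Chemicals were first screened in duplicate at 25 uM, then actives were retested in concentration series. Binding to the extracted receptor was measured 1 h after dosing by AlphaLISA chemiluminescence, with decreased signal versus DMSO scored as activity.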
# [3] = biological target: Nuclear receptor subfamily 1 group I member 2 (Homo sapiens) (UniProt O75469); assay: NVS_NR_hPXR: NovaScreen (NVS) Nuclear Receptor Binding Assay for human Pregnane X Receptor (PXR) (AID 2283365);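 further: a drop in FRET signal versus DMSO baseline means the compound binds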
# Chain of Nuclear receptor subfamily 1 group I member 2 (Homo sapiens) (O75469 whole entry, looked up): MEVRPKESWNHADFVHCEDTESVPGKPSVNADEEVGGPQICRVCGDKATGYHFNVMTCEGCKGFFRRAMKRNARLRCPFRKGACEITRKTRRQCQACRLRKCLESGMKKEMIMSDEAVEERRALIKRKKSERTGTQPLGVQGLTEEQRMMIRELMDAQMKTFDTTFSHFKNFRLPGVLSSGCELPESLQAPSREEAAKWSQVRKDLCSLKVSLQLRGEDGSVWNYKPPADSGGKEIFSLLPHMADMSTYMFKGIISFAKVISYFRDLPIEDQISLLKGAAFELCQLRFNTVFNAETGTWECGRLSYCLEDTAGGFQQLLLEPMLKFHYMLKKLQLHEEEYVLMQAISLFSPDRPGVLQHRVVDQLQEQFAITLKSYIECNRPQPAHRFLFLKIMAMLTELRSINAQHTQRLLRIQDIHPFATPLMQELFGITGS
# Outline: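 Binding was measured by time-resolved fluorescence resonance energy transfer after a 2 h exposure of extracted human PXR protein without cells. Compounds were first tested at 25 uM in duplicate, with concentration series for actives; DMSO defined baseline.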
# [4] = biological target: Peroxisome proliferator-activated receptor gamma (Homo sapiens) (UniProt P37231); assay: NVS_NR_hPPARg: NovaScreen (NVS) Nuclear Receptor Binding Assay for human Peroxisome Proliferator-activated Receptor gamma (PPARg) (AID 2283370)
# Chain of Peroxisome proliferator-activated receptor gamma (Homo sapiens) (P37231 whole entry, looked up): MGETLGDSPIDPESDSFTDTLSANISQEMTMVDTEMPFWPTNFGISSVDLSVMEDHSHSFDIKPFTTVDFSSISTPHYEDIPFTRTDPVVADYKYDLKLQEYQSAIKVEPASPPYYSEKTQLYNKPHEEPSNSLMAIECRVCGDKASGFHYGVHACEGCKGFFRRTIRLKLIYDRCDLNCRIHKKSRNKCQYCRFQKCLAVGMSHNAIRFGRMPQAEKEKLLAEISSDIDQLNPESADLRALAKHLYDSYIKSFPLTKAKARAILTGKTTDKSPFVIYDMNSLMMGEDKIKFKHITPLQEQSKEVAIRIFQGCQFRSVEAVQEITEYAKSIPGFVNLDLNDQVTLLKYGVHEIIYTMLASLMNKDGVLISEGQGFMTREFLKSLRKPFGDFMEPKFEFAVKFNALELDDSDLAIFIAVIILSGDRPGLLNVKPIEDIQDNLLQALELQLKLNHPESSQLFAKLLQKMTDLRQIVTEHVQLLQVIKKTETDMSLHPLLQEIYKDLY
# Outline: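 Fluorescence polarization measures competitive binding to extracted PPARg in a cell-free format. Reading is taken at 2 h; activity is signal loss relative to DMSO. Screening at 25 uM in duplicate preceded confirmatory dose series.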
# [5] = test system: guinea pig Dopamine Transporter (DAT), gene 100714898; assay: NVS_TR_gDAT: NovaScreen (NVS) Transporter Assay for guinea pig Dopamine Transporter (DAT) (AID 2283369);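 further: active compounds lower bound radioligand signal relative to DMSO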
# Outline: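 Test chemicals were incubated 2 h with guinea pig striatal membranes and a radioligand; bound label was separated by filtration and counted. Screening ran at 25 uM, followed by concentration-response testing to a 50 uM maximum.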
# [6] = biological target: guinea pig Sigma Receptor, Non-selective Binding, SIGMAR1 (gene 100135589) (UniProt Q60492); assay: NVS_OR_gSIGMA_NonSelective: NovaScreen (NVS) Nuclear Receptor Binding Assay for guinea pig Sigma Receptor, Non-selective Binding (AID 2283367)
# Chain of guinea pig Sigma Receptor, Non-selective Binding, SIGMAR1 (gene 100135589) (Q60492 whole entry, looked up): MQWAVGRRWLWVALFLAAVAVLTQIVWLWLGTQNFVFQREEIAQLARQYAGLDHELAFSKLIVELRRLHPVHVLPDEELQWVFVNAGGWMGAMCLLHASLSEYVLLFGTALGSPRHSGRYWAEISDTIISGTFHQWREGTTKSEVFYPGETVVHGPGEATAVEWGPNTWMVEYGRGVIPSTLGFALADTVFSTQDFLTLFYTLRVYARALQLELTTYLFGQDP
# Outline: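 Test chemicals were screened in duplicate at 25 uM, then in concentration series if active, against radioligand binding to guinea pig brain membranes; filtration and scintillation counting at 1 h measured remaining bound ligand.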
# [7] = biological target: human Dopamine Transporter (DAT), SLC6A3 (gene 6531) (UniProt Q01959); assay: NVS_TR_hDAT: NovaScreen (NVS) Transporter Assay for human Dopamine Transporter (DAT) (AID 2283374);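 further: activity means loss of bound radioligand signal relative to DMSO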
# Chain of human Dopamine Transporter (DAT), SLC6A3 (gene 6531) (Q01959 whole entry, looked up): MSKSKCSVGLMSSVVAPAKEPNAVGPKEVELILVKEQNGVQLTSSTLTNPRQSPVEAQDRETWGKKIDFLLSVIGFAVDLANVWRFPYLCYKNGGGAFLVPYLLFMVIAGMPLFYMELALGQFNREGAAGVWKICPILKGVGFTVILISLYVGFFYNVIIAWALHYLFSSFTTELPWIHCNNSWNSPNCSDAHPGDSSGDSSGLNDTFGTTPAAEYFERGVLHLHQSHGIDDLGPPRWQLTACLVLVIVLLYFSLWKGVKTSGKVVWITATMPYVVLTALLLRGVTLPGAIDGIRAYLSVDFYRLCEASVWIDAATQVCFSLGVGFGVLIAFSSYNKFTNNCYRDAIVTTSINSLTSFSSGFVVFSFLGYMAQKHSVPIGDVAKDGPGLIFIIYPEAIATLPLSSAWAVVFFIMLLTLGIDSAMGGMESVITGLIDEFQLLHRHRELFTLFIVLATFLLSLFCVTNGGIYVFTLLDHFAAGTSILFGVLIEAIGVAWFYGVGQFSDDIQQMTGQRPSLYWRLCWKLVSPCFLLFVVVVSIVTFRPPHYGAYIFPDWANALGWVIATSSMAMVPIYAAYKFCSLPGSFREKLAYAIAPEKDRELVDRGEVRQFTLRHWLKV
# Outline: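 Extracted human SLC6A3 protein incubated 1 h with radioligand and test chemical; bound fraction separated on filters and counted. Single 25 uM duplicate screen preceded concentration-response follow-up; positive and negative controls on every plate.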
# [8] = biological target: Estrogen receptor (Homo sapiens) (UniProt P03372); assay: OT_ERa_GFPERaERE_0480: Odyssey Thera (OT) 8-hour HeLa Transcription Induction Assay for Estrogen Receptor (AID 2283381; active means hit-call score of the fitted dose curve at least 0.9, where 1 is the maximum; inactive means score below 0.9)
# Chain of Estrogen receptor (Homo sapiens) (P03372 whole entry, looked up): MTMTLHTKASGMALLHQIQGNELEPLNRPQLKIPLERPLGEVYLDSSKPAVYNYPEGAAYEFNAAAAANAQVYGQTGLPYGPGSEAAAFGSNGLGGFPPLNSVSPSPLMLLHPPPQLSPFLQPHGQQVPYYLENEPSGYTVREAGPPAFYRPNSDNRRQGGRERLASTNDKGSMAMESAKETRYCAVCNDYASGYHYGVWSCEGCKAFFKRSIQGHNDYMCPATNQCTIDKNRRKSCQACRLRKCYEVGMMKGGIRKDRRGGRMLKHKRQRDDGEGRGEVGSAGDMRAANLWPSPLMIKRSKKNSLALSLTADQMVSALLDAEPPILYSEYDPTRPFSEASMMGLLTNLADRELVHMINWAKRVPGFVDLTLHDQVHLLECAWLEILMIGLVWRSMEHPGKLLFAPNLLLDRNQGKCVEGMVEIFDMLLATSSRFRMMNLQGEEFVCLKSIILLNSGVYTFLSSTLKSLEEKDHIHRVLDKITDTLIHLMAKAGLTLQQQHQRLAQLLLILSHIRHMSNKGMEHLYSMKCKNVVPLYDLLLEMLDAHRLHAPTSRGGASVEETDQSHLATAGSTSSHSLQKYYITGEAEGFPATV
# Outline: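 GFP-ERE reporter, HeLa, 8 h exposure. Readout: fluorescence microscopy, high-content image analysis. Fit direction positive vs DMSO negative control.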
# [9] = biological target: Estrogen receptor beta (Homo sapiens) (UniProt Q92731); assay: OT_ER_ERbERb_1440: Odyssey Thera (OT) 24-hour HEK293T Protein-Complementation Assay for Estrogen Receptor-beta/-beta Homodimer (AID 2283380);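 further: fluorescence gain from ER beta LBD homodimer complementation read by laser scanning cytometry; scored as signal increase over DMSO baseline for both agonists and antagonists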
# Chain of Estrogen receptor beta (Homo sapiens) (Q92731 whole entry, looked up, the tested form may be a part): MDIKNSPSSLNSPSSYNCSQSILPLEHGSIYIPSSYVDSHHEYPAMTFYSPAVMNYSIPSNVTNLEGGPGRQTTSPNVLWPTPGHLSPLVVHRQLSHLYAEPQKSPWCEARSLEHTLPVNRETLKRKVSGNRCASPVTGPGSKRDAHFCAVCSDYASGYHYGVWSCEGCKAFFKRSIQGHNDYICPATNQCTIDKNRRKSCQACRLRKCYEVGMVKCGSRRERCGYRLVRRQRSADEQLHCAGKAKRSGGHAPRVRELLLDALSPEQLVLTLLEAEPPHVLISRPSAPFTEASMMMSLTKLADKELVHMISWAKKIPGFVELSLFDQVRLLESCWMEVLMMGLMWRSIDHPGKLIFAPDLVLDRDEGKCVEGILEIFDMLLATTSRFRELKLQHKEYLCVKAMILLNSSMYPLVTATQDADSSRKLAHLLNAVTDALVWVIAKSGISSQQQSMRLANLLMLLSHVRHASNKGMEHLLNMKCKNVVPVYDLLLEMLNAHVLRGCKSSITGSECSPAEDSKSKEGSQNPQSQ
# Outline: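 HEK293T cells stably expressing human ER-beta LBD (aa 310-547) PCA homodimer pair, dosed 24 h; formaldehyde-fixed, Draq5-stained. Readout: increase in nuclear (agonist) or nuclear plus cytoplasmic (antagonist) fluorescence intensity versus DMSO, gain-of-signal fitting.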
# PGR (gene 5241) = PGR (gene 5241) (UniProt P06401); assay: NVS_NR_hPR: NovaScreen (NVS) Nuclear Receptor Binding Assay for human Progestron Receptor (PR) (AID 2283360);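 further: active means loss of bound radioligand signal versus DMSO baseline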
# Chain of PGR (gene 5241) (P06401 whole entry, looked up): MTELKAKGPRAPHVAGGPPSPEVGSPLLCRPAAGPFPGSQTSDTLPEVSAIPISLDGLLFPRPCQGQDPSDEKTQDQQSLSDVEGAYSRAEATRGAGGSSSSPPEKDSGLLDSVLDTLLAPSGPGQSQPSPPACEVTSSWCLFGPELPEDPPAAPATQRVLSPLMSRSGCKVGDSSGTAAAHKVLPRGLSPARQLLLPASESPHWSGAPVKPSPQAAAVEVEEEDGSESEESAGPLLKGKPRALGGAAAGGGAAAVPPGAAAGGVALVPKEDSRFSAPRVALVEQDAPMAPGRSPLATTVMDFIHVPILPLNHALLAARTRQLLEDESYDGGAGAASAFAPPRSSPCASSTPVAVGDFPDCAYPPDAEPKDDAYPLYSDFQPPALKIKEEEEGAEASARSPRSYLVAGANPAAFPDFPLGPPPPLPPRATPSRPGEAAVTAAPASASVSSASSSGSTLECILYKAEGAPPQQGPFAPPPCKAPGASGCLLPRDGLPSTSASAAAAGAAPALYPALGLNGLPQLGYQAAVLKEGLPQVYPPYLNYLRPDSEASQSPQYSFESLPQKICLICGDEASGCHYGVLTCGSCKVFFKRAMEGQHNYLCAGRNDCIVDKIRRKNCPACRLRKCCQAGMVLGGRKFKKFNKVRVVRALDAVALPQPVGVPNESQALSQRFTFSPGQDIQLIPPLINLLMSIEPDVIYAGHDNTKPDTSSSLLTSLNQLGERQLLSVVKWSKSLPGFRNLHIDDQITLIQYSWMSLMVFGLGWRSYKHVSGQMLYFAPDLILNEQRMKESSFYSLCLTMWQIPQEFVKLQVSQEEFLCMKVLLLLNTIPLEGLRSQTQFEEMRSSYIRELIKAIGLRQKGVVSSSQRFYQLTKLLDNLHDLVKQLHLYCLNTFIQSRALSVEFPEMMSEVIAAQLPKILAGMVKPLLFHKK
# Outline: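 T47D-derived receptor preparation, cell-free, with tritiated or iodinated radioligand displacement measured by scintillation 18 h post-dosing. Single 25 uM duplicate screen, then concentration series; signal loss relative to DMSO.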
# [10] = biological target: rat Serotonin Transporter (SERT), Slc6a4 (gene 25553) (UniProt P31652); assay: NVS_TR_rSERT: NovaScreen (NVS) Transporter Assay for rat Serotonin Transporter (SERT) (AID 2283375)
# Outline: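 Steps: rat forebrain membranes dosed with chemical (25 uM duplicate primary; concentration series for actives); 1 h incubation; labelled ligand bound, filtered, counted by scintillation. Activity scored as signal loss vs DMSO.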
smiles,measurement,setting,value
CC=Cc1ccc(OCC)c(O)c1,AC50,[1],5.31 µM (active)
C[C@@H]1CCN(C(=O)[C@H](CCCN=C(N)N)NS(=O)(=O)c2cccc3c2NC[C@H](C)C3)[C@@H](C(=O)O)C1,outcome,[1],inactive
Oc1ccc2cc(SSc3ccc4cc(O)ccc4c3)ccc2c1,outcome,[2],inactive
same,outcome,[3],inactive
same,outcome,[4],inactive
CC=Cc1ccc(OC)c(OC)c1,outcome,[1],inactive
CCOC(=O)C1OC1c1ccccc1 (configuration not stated),outcome,[3],inactive
O=C(O)c1ccc(O)cc1,outcome,[3],inactive
CN(C)C(=S)SC(=S)N(C)C,AC50,[5],6.19 µM (active)
CCOCCOCCOCC,AC50,[6],4.87 µM (active)
CC1(C)C(=O)N(Cl)C(=O)N1Br,outcome,[2],inactive
CS(=O)(=O)OCCCCOS(C)(=O)=O,AC50,[7],25 µM (active)
same,outcome,[1],inactive
same,outcome,[8],inactive
CCCC(O)C(O)CO (configuration not stated),outcome,[1],inactive
CC(C)NCC(O)COc1ccc(CC(N)=O)cc1 (configuration not stated),outcome,[4],inactive
same,outcome,[8],inactive
COc1ccc(OC)c(N=Nc2c(O)ccc3ccccc23)c1,AC50,[1],17.4 µM (active)
CC(C)C[C@H](NC(=O)OCC1c2ccccc2-c2ccccc21)C(=O)O,AC50,[4],46.6 µM (active)
CCc1cc(C(C)(C)C)c(O)c(C(C)(C)C)c1,outcome,[4],inactive
CCCCCCCCCCCCN1CCCCCC1=O,outcome,[3],inactive
same,outcome,[9],inactive
O=CCc1ccccc1,outcome,[4],inactive
CC(=O)O[C@@H]1CC2CCC1(C)C2(C)C (some centres not stated),outcome,[9],inactive
Nc1ccc(Cl)c([N+](=O)[O-])c1,outcome,[1],inactive
ClC(c1ccccc1)(c1ccccc1)c1ccccc1,outcome,PGR (gene 5241),inactive
same,outcome,[5],inactive
same,outcome,[7],inactive
c1ccc2[nH]cnc2c1,outcome,[6],inactive
COc1cccc(OC)c1O,outcome,[1],inactive
COc1ccc(CCN2CCC(Nc3nc4ccccc4n3Cc3ccc(F)cc3)CC2)cc1,outcome,PGR (gene 5241),inactive
same,AC50,[6],1.24 µM (active)
same,AC50,[5],4.41 µM (active)
same,AC50,[7],3.89 µM (active)
same,AC50,[10],2.26 µM (active)
same,AC50,[1],2.52 µM (active)
OCC(O)c1ccccc1 (configuration not stated),outcome,[8],inactive
COc1cc(Cl)c(OC)cc1N,AC50,[1],25 µM (active)
CCCCCC(C)=O,outcome,[9],inactive
O=C1OC[C@H](Cc2cccc(O)c2)[C@H]1Cc1cccc(O)c1,AC50,[5],0.771 µM (active)
same,AC50,[7],0.0517 µM (active)
OCCc1ccccc1,outcome,[3],inactive
